Reference: the supplement of paper PMC10981050
Values joined by “and” are separate entries in the source; they are usually repeats but may differ in a detail not shown here. Equal values may be shown once. Where a name gives a salt, the structure may show the parent alone.

Key:
Assay in all cases: cell viability relative to vehicle control; higher = less cytotoxic
Details in all cases: 10 µM
[1] = tested on: K562
How it was run: (§1)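 After removal of identity-inconsistent compounds, the Selleck bioactive, kinase and epigenetic probe libraries were screened on CRISPR-edited mutant clones and isogenic wild-type clones of four leukaemia lines. Plates were 384-well, each well holding 2000 cells in 50 µL medium and receiving a single 10 µM acoustically dispensed dose. CellTiter-Glo luminescence was read 48 h later, after the supernatant was taken off. Genedata Screener was used to express viability as percent of the on-plate vehicle control.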

[2] = tested on: MARIMO
How it was run: as §1

[3] = tested on: MOLM14
How it was run: as §1

[4] = tested on: OCI-AML2
How it was run: as §1

Compound | cell viability ([1]; SRSF2 genotype: SRSF2 P95H/wt) | cell viability ([1]; SRSF2 genotype: SRSF2 wt/wt) | cell viability ([2]; SRSF2 genotype: SRSF2 P95H/wt) | cell viability ([2]; SRSF2 genotype: SRSF2 wt/wt) | cell viability ([3]; SRSF2 genotype: SRSF2 P95H/wt) | cell viability ([3]; SRSF2 genotype: SRSF2 wt/wt) | cell viability ([4]; SRSF2 genotype: P95H/wt) | cell viability ([4]; SRSF2 genotype: wt/wt)
CC[C@H](C)[C@@H]([C@@H](CC(=O)N1CCC[C@H]1[C@H](OC)[C@@H](C)C(=O)N[C@H](C)[C@@H](O)c1ccccc1)OC)N(C)C(=O)[C@@H](NC(=O)[C@@H](NC)C(C)C)C(C)C [Monomethyl auristatin E (MMAE)] | 11.7% and 32% | 30.1% | 7.27% | 8.86% | 0.32% | 0.5% | 0.78% | 2.69%
C[N+](C)(C)CCCCCCCCCC[N+](C)(C)C [Decamethonium Bromide] | 100% and 109% | 111% | 98.9% | 102% | 102% | 101% | 120% | 102%
COc1ccc2c(c1OC)CC1c3c(cc4c(c3-2)OCO4)CCN1C (stereo not drawn) [Crebanine] | 93.7% and 93.3% | 95.9% | 80.5% | 83% | 95.9% | 93.4% | 80.6% | 84.5%
O=c1[nH]c2ccccc2n1C1CCN(Cc2ccc(-c3[nH]c4cc5ncnc5cc4nc3-c3ccccc3)cc2)CC1 | 56.9% and 65.9% | 61.7% | 66.5% | 76.2% | 53.6% | 43.6% | 48.8% | 47.9%
CCN1CC2(OC(=O)c3ccccc3NC(C)=O)CCC(OC)C34C1C(CC23)C1(O)CC(OC)C2CC4C1(O)C2OC (stereo not drawn) [Lappaconite Hydrobromide] | 102% and 86.3% | 88.2% | 86.7% | 96.2% | 89.6% | 96.4% | 97.3% | 87.2%
CN1[C@@H]2CC[C@H]1C[C@@H](OC(=O)C(CO)c1ccccc1)C2 (stereo partly drawn) [Atropine sulfate] | 105% and 99.4% | 100% | 105% | 112% | 110% | 107% | 94% | 97.8%
COP(=O)(OC)SCn1c(=O)oc2cc(Cl)cnc21 [Azamethiphos] | 55.4% and 71.8% | 78.9% | 48.4% | 58.3% | 93.3% | 107% | 110% | 106%
CCNc1nc(Cl)nc(NC(C)C)n1 [Atrazine] | 97.5% and 94.1% | 98.2% | 90.6% | 102% | 93.9% | 97% | 99.1% | 104%
COc1c(C)c(O)cc2[o+]c(-c3ccccc3)ccc12.[O-][Cl+3]([O-])([O-])[O-] [Dracohodin perochlorate] | 80.8% and 78.3% | 77.4% | 80.1% | 86.8% | 80.1% | 82.3% | 83.6% | 84.1%
CCCN1C[C@H](CSC)C[C@@H]2c3cccc4[nH]cc(c34)C[C@H]21 [Pergolide mesylate] | 86.1% and 87.8% | 89.7% | 91.7% | 103% | 69.6% | 83.5% | 84% | 93.1%
O=C1CCC[C@@H]2[C@H]3CCCN4CCC[C@H](CN12)[C@@H]34 [Sophoridine] | 104% and 100% | 105% | 108% | 113% | 103% | 108% | 100% | 101%
COc1ccc2c(c1OC)CN1CCc3cc4c(cc3C1C2)OCO4 (stereo not drawn) [Tetrahydroberberine] | 86.9% and 87% | 81.9% | 69.8% | 85% | 81.2% | 86.6% | 73% | 72.8%
O=C(O)C(=O)CBr [Bromopyruvic acid] | 99.8% and 89.6% | 90.3% | 90% | 97.8% | 91.6% | 94.7% | 94.7% | 93.9%
CC(=O)O[C@H]1C[C@@H]2CC[C@@H]3[C@H](CC[C@@]4(C)[C@H]3C[C@H]([N+]3(C)CCCCC3)[C@@H]4OC(C)=O)[C@@]2(C)C[C@@H]1[N+]1(C)CCCCC1 [Pancuronium dibromide] | 101% and 96.7% | 91.6% | 96% | 99.3% | 103% | 102% | 97.4% | 101%
CCNC(=O)C[C@@H]1N=C(c2ccc(Cl)cc2)c2cc(OC)ccc2-n2c(C)nnc21 | 72.5% and 71.1% | 73.3% | 38.9% | 41.3% | 30% | 28.7% | 24.7% | 37.5%
Cc1sc2c(c1C)C(c1ccc(Cl)cc1)=N[C@@H](CC(=O)Nc1ccc(O)cc1)c1nnc(C)n1-2 | 60.9% and 68.8% | 71.9% | 27.3% | 35.8% | 18% | 14.1% | 17.7% | 32.3%
CN1C2CC(O)CC1C1OC12 (stereo not drawn) [Scopine] | 100% and 97.1% | 95.5% | 101% | 103% | 97% | 100% | 93.6% | 106%
CCO[C@H]1O[C@@H]2O[C@@]3(C)CC[C@H]4[C@H](C)CC[C@@H]([C@H]1C)[C@@]24OO3 [Arteether] | 68.2% and 63.3% | 69% | 62.3% | 64.4% | 69.8% | 45.7% | 55.5% | 52.5%
C[C@]12CC[C@H]3[C@@H](CC[C@@]45O[C@@H]4C(O)=C(C#N)C[C@]35C)[C@@H]1CC[C@@H]2O [Trilostane] | 92.4% and 94.7% | 97.6% | 87.4% | 92.5% | 95.4% | 102% | 123% | 118%
Cc1cccc(Cc2c[nH]cn2)c1C [Detomidine HCl] | 96.3% and 104% | 96.5% | 103% | 95.3% | 105% | 106% | 110% | 93.1%
COc1cc(C(=O)O)cc(OC)c1OC [Gallic acid trimethyl ether] | 106% and 110% | 101% | 102% | 106% | 105% | 106% | 99.2% | 109%

Compound | cell viability ([1]; SRSF2 genotype: SRSF2 P95H/wt) | cell viability ([1]; SRSF2 genotype: SRSF2 wt/wt) | cell viability ([2]; SRSF2 genotype: SRSF2 P95H/wt) | cell viability ([2]; SRSF2 genotype: SRSF2 wt/wt) | cell viability ([3]; SRSF2 genotype: SRSF2 P95H/wt) | cell viability ([3]; SRSF2 genotype: SRSF2 wt/wt) | cell viability ([4]; SRSF2 genotype: P95H/wt) | cell viability ([4]; SRSF2 genotype: wt/wt)
CN(C)C(=O)Oc1ccc[n+](C)c1 [Pyridostigmine Bromide (Mestinon)] | 93.7% and 96.7% | 95.9% | 93.5% | 98.7% | 96.6% | 94.3% | 93.2% | 97%
CN1C(=O)[C@@]23C[C@]4([C@]56C[C@@]78SS[C@@](CO)(C(=O)N7[C@H]5Nc5ccccc56)N(C)C8=O)c5ccccc5N[C@@H]4N2C(=O)[C@]1(CO)SS3 [Chaetocin] | 0.42% and 0.29% | 0.65% | 0.27% | 0.33% | 0.25% | 0.28% | 0.23% | 0.24%
N#C[C@H](O[C@@H]1O[C@H](CO[C@@H]2O[C@H](CO)[C@@H](O)[C@H](O)[C@H]2O)[C@@H](O)[C@H](O)[C@H]1O)c1ccccc1 [Amygdalin] | 104% and 107% | 102% | 104% | 107% | 106% | 108% | 107% | 95.3%
OC(c1ccccc1)(c1ccccc1)C1CCNCC1 [Azacyclonol] | 93.7% and 92.3% | 95.1% | 85.4% | 94.4% | 94.7% | 97.8% | 89% | 94.5%
CN1c2ccccc2C(NCCCCCCC(=O)O)c2ccc(Cl)cc2S1(=O)=O (stereo not drawn) [Tianeptine sodium] | 99.4% and 97.1% | 97.6% | 106% | 108% | 107% | 101% | 98.4% | 111%
O=C(NC(=O)c1c(F)cccc1F)Nc1ccc(OC(F)(F)C(F)OC(F)(F)F)c(Cl)c1 (stereo not drawn) [Novaluron] | 110% and 101% | 113% | 94.2% | 98.4% | 106% | 106% | 98.1% | 109%
CN(C)[C@@H]1C(=O)C(C(N)=O)=C(O)[C@@]2(O)C(=O)C3=C(O)c4c(O)cccc4[C@@](C)(O)[C@H]3[C@H](O)[C@@H]12 [Oxytetracycline (Terramycin)] | 86.7% and 82.8% | 85.9% | 90.8% | 87.4% | 87.5% | 88.3% | 84.5% | 90%
C[C@H]1CC[C@@H]2N(C1)C[C@H]1[C@@H]3C[C@H]4[C@@H](CC(=O)[C@H]5C[C@@H](O)CC[C@@]54C)[C@@H]3CC[C@H]1[C@]2(C)O [Imperialine] | 112% and 97.8% | 109% | 103% | 101% | 105% | 106% | 101% | 107%
CCC(COC(=O)c1cc(OC)c(OC)c(OC)c1)(c1ccccc1)N(C)C (stereo not drawn) [Trimebutine maleate] | 99% and 90.6% | 98.2% | 87.9% | 90.3% | 88.9% | 98.2% | 89.9% | 97.4%
CCN(Cc1ccc(Cl)nc1)/C(=C/[N+](=O)[O-])NC [Nitenpyram] | 98.8% and 88.3% | 99.9% | 94.5% | 99% | 97.7% | 98.6% | 95.2% | 99.8%
CC(C)[C@]12O[C@H]1[C@@H]1O[C@@]13[C@@]1(C)CCC4=C(COC4=O)[C@@H]1C[C@@H]1O[C@@]13C2=O [Triptonide] | 5.3% and 13.3% | 8.48% | 12.8% | 5.79% | 2.66% | 0.71% | 5.01% | 15.2%
CC(C)C(Br)C(=O)NC(N)=O (stereo not drawn) [Bromisoval] | 99.8% and 99.2% | 94.8% | 95.8% | 108% | 92% | 104% | 93.2% | 95%
CC[C@]12C=CCN3CC[C@]4(C(=C(C(=O)OC)C1)Nc1ccccc14)[C@@H]32 [Tabersonine] | 17.7% and 27% | 30.1% | 19.1% | 18.7% | 11.3% | 4.06% | 7.01% | 14.7%
CN1CC=C(c2ccccc2)CC1 [MPTP hydrochloride] | 100% and 99.7% | 102% | 107% | 111% | 103% | 105% | 92.5% | 108%
COc1cc(-n2c(=S)[nH]c3ccccc3c2=O)c(Cl)cc1Cl [Mdivi-1] | 91.9% and 96.6% | 94.2% | 90.7% | 95.2% | 91% | 102% | 109% | 116%
CC(C)N(CCC(C(N)=O)(c1ccccc1)c1ccccn1)C(C)C (stereo not drawn) [disopyramide phosphate] | 98.9% and 108% | 106% | 104% | 109% | 104% | 104% | 107% | 96.2%
O=C1CC[C@@]2(O)[C@H]3Cc4ccc(O)c5c4[C@@]2(CCN3CC2CC2)[C@H]1O5 [Naltrexone HCl] | 98.5% and 105% | 97.7% | 98.8% | 103% | 99.9% | 103% | 106% | 99.8%
CC(C)c1ccc(CO)cc1 [4-Isopropylbenzyl Alcohol] | 107% and 98.3% | 97.1% | 99.9% | 110% | 102% | 105% | 87.7% | 97.4%
O=c1ccc2c(O)c3ccoc3cc2o1 [Bergaptol] | 108% and 106% | 116% | 105% | 95.6% | 113% | 107% | 106% | 97.5%
CN1CCc2cc3c(cc2C1C1OC(=O)c2c1ccc1c2OCO1)OCO3 (single isomer, unassigned; (+)) [(+)-Bicuculline] | 102% and 97.1% | 96.5% | 97.6% | 106% | 99.2% | 99.5% | 93.9% | 96.7%
